# From PubChem BioAssay (NCI)
# The panel holds about 79,000 compounds, 15% with a hit somewhere; the sample as a whole holds those more often. Values without a mark were called inactive. Active and inactive are the calls of the source. No stated cut-off is given here; in the data, active means growth inhibition above about 70%; inactive means the rest.
# How the values were obtained:
# [1] = NCI Yeast Anticancer Drug Screen. Data for the rad52 strain (AID 147);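 further: 0% = growth of vehicle-treated control cultures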; settings: S. cerevisiae rad52 mutant growth inhibition, stronger effect = higher value
# How it was run: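 DNA repair-defective yeast; compound exposure; growth scored against vehicle controls.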
# [2] = NCI Yeast Anticancer Drug Screen. Data for the wt1 strain (AID 149);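 further: 0% = growth of vehicle-treated wt1 cultures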; settings: S. cerevisiae wt1 strain (SPY 50644) growth inhibition, stronger effect = higher value
# How it was run: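 wt1 yeast, compound-treated; % growth inhibition vs vehicle control.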
# [3] = NCI Yeast Anticancer Drug Screen. Data for the rad50EPP+ strain (AID 151);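 further: 0% = growth of vehicle-treated control cultures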; settings: S. cerevisiae rad50 mutant strain, stronger effect = higher value
# How it was run: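 rad50EPP+ yeast treated with test compounds. Readout: growth vs vehicle control.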
# [4] = NCI Yeast Anticancer Drug Screen. Data for the mgt1 strain (AID 153); settings: S. cerevisiae mgt1 mutant growth inhibition, stronger effect = higher value
# How it was run: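 Growth inhibition relative to vehicle controls was scored for the mgt1 yeast strain after compound exposure.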
# [5] = NCI Yeast Anticancer Drug Screen. Data for the rad50 strain (AID 155);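 further: 0% = growth of vehicle-only cultures of the same strain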; settings: S. cerevisiae rad50 strain growth inhibition, stronger effect = higher value
# How it was run: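 Genetically altered yeast (DNA repair pathway); compound treatment; growth inhibition vs vehicle ctrl.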
# [6] = NCI Yeast Anticancer Drug Screen. Data for the mec2-1 strain (AID 157); settings: S. cerevisiae mec2-1 strain, stronger effect = higher value
# How it was run: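 Growth inhibition is read against vehicle-treated controls after compound exposure of the mec2-1 yeast strain, which is defective in DNA damage repair or cell cycle control.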
# [7] = NCI Yeast Anticancer Drug Screen. Data for the rad14 strain (AID 159);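 further: 0% = growth of vehicle-treated control cultures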; settings: S. cerevisiae rad14 strain growth inhibition, stronger effect = higher value
# How it was run: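 Test compounds were applied to a repair-deficient yeast strain. Its growth was then compared with that of cultures given vehicle alone, and inhibition was expressed relative to those controls.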
# [8] = NCI Yeast Anticancer Drug Screen. Data for the sgs1 mgt1 strain (AID 161);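 further: 0% = growth of cultures given vehicle only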; settings: S. cerevisiae sgs1 mgt1 strain, stronger effect = higher value
# How it was run: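 Yeast cells carrying a defined DNA-repair defect were exposed to test compounds. Growth inhibition was measured relative to vehicle-treated controls.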
# [9] = NCI Yeast Anticancer Drug Screen. Data for the CLN2oe strain (AID 163);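 further: 0% = growth of vehicle-only control cultures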; settings: S. cerevisiae CLN2oe strain, stronger effect = higher value
# How it was run: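 Compound-treated yeast; growth vs vehicle ctrl = % inhibition. Genetically altered strain (cell-cycle control).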
# [10] = NCI Yeast Anticancer Drug Screen. Data for the cln2 rad14 strain (AID 165);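 further: 0% = growth equal to vehicle treated cultures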; settings: S. cerevisiae cln2 rad14 strain, stronger effect = higher value
# How it was run: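 Growth inhibition, relative to vehicle-treated controls, is the read-out. The test organism is a yeast strain with defined genetic alterations, cln2 rad14.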
# [11] = NCI Yeast Anticancer Drug Screen. Data for the bub3 strain (AID 167); settings: S. cerevisiae bub3 mutant strain, stronger effect = higher value
# How it was run: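 Yeast carrying a defined mutation is treated with each compound, and growth is compared with that of vehicle-exposed cells to give inhibition.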
# [12] = NCI Yeast Anticancer Drug Screen. Data for the wt2 strain (AID 169);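 further: 0% = growth of vehicle-treated yeast cultures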; settings: S. cerevisiae wt2 strain growth inhibition, stronger effect = higher value
# How it was run: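 Compound exposure of yeast; growth compared with vehicle controls; inhibition reported.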
# [13] = NCI Yeast Anticancer Drug Screen. Data for the mlh1 strain (AID 171);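 further: 0% = growth of vehicle-treated control cultures of the same strain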; settings: S. cerevisiae mlh1 strain growth inhibition, stronger effect = higher value
# How it was run: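 Compounds are applied to a genetically altered yeast strain, and its growth is compared with that of vehicle-treated cultures to give percent inhibition.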
# [14] = NCI Yeast Anticancer Drug Screen. Data for the sgs1 strain (AID 173);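 further: 0% = growth of vehicle-only control cultures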; settings: S. cerevisiae sgs1 mutant, stronger effect = higher value
# How it was run: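 Compounds applied to genetically altered yeast; growth compared with vehicle-treated cultures to give % inhibition.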
# [15] = NCI Yeast Anticancer Drug Screen. Data for the mlh1 rad18 strain (AID 175); settings: S. cerevisiae mlh1 rad18 strain growth inhibition, stronger effect = higher value
# How it was run: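 Cells of a genetically altered yeast strain, deficient in DNA damage repair, were treated with compound. Their growth was then compared with that of vehicle-treated cultures to give inhibition.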
# [16] = NCI Yeast Anticancer Drug Screen. Data for the rad18 strain (AID 177); settings: S. cerevisiae rad18 mutant growth inhibition, stronger effect = higher value
# How it was run: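 Compounds are applied to a repair-deficient yeast strain, and growth is compared with that of vehicle-treated cultures to give percent inhibition.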
# [17] = at 5.0 µM (retest, dose inferred, filed as 0.5)
# [18] = at 50.0 µM (retest, dose inferred, filed as 5.0)
compound,measurement,setting,value
Cn1cnc(N)c1C(=N)[Se],growth inhibition,[1]; at 1.2 µM,7%
same,growth inhibition,[1]; at 3.7 µM,26%
same,growth inhibition,[1]; at 11.0 µM,70% (active)
same,growth inhibition,[1]; at 33.0 µM,95% (active)
same,growth inhibition,[1]; at 100.0 µM,95% (active)
same,growth inhibition,[2]; at 1.2 µM,-1%
same,growth inhibition,[2]; at 3.7 µM,3%
same,growth inhibition,[2]; at 11.0 µM,10%
same,growth inhibition,[2]; at 33.0 µM,47%
same,growth inhibition,[2]; at 100.0 µM,80% (active)
same,growth inhibition,[3]; at 1.2 µM,66%
same,growth inhibition,[3]; at 3.7 µM,90% (active)
same,growth inhibition,[3]; at 11.0 µM,98% (active)
same,growth inhibition,[3]; at 33.0 µM,98% (active)
same,growth inhibition,[3]; at 100.0 µM,95% (active)
same,growth inhibition,[4]; at 1.2 µM,1%
same,growth inhibition,[4]; at 3.7 µM,-1%
same,growth inhibition,[4]; at 11.0 µM,4%
same,growth inhibition,[4]; at 33.0 µM,44%
same,growth inhibition,[4]; at 100.0 µM,57%
same,growth inhibition,[5]; at 1.2 µM,27%
same,growth inhibition,[5]; at 3.7 µM,59%
same,growth inhibition,[5]; [17],-44%
same,growth inhibition,[5]; at 11.0 µM,93% (active)
same,growth inhibition,[5]; at 33.0 µM,95% (active)
same,growth inhibition,[5]; [18],89% (active)
same,growth inhibition,[5]; at 50.0 µM,96.5% (active)
same,growth inhibition,[5]; at 100.0 µM,93% (active)
same,growth inhibition,[6]; at 1.2 µM,-2%
same,growth inhibition,[6]; at 3.7 µM,0%
same,growth inhibition,[6]; [17],-46%
same,growth inhibition,[6]; at 11.0 µM,48%
same,growth inhibition,[6]; at 33.0 µM,93% (active)
same,growth inhibition,[6]; [18],50%
same,growth inhibition,[6]; at 50.0 µM,86.5% (active)
same,growth inhibition,[6]; at 100.0 µM,93% (active)
same,growth inhibition,[7]; at 1.2 µM,9%
same,growth inhibition,[7]; at 3.7 µM,15%
same,growth inhibition,[7]; at 11.0 µM,46%
same,growth inhibition,[7]; at 33.0 µM,91% (active)
same,growth inhibition,[7]; at 100.0 µM,94% (active)
same,growth inhibition,[8]; [17],-61%
same,growth inhibition,[8]; [18],-32%
same,growth inhibition,[8]; at 50.0 µM,13.3%
same,growth inhibition,[9]; at 1.2 µM,1%
same,growth inhibition,[9]; at 3.7 µM,-2%
same,growth inhibition,[9]; at 11.0 µM,-3%
same,growth inhibition,[9]; at 33.0 µM,11%
same,growth inhibition,[9]; at 100.0 µM,28%
same,growth inhibition,[10]; [17],-60%
same,growth inhibition,[10]; [18],-40%
same,growth inhibition,[10]; at 50.0 µM,-53.6%
same,growth inhibition,[11]; at 1.2 µM,4%
same,growth inhibition,[11]; at 3.7 µM,15%
same,growth inhibition,[11]; [17],-67%
same,growth inhibition,[11]; at 11.0 µM,80% (active)
same,growth inhibition,[11]; at 33.0 µM,97% (active)
same,growth inhibition,[11]; [18],64%
same,growth inhibition,[11]; at 50.0 µM,78.2% (active)
same,growth inhibition,[11]; at 100.0 µM,94% (active)
same,growth inhibition,[12]; at 1.2 µM,10%
same,growth inhibition,[12]; at 3.7 µM,25%
same,growth inhibition,[12]; at 11.0 µM,59%
same,growth inhibition,[12]; at 33.0 µM,77% (active)
same,growth inhibition,[12]; at 100.0 µM,87% (active)
same,growth inhibition,[13]; at 1.2 µM,2%
same,growth inhibition,[13]; at 3.7 µM,-3%
same,growth inhibition,[13]; at 11.0 µM,28%
same,growth inhibition,[13]; at 33.0 µM,60%
same,growth inhibition,[13]; at 100.0 µM,89% (active)
same,growth inhibition,[14]; at 1.2 µM,2%
same,growth inhibition,[14]; at 3.7 µM,-1%
same,growth inhibition,[14]; at 11.0 µM,40%
same,growth inhibition,[14]; at 33.0 µM,84% (active)
same,growth inhibition,[14]; at 100.0 µM,92% (active)
same,growth inhibition,[15]; [17],-126%
same,growth inhibition,[15]; [18],84% (active)
same,growth inhibition,[15]; at 50.0 µM,80.5% (active)
same,growth inhibition,[16]; at 1.2 µM,-9%
same,growth inhibition,[16]; at 3.7 µM,7%
same,growth inhibition,[16]; at 11.0 µM,58%
same,growth inhibition,[16]; at 33.0 µM,80% (active)
same,growth inhibition,[16]; at 100.0 µM,91% (active)
c1cc2c(cc1C1OC[C@H]3[C@@H](c4ccc5c(c4)OCO5)OC[C@@H]13)OCO2 (stereo partly specified),growth inhibition,[1]; at 1.2 µM,-9%
same,growth inhibition,[1]; at 3.7 µM,-16%
same,growth inhibition,[1]; at 11.0 µM,-3%
same,growth inhibition,[1]; at 33.0 µM,-1%
same,growth inhibition,[1]; at 100.0 µM,-6%
same,growth inhibition,[2]; at 1.2 µM,-1%
same,growth inhibition,[2]; at 3.7 µM,-6%
same,growth inhibition,[2]; at 11.0 µM,1%
same,growth inhibition,[2]; at 33.0 µM,-20%
same,growth inhibition,[2]; at 100.0 µM,-8%
same,growth inhibition,[3]; at 1.2 µM,-7%
same,growth inhibition,[3]; at 3.7 µM,-16%
same,growth inhibition,[3]; at 11.0 µM,3%
same,growth inhibition,[3]; at 33.0 µM,16%
same,growth inhibition,[3]; at 100.0 µM,2%
same,growth inhibition,[4]; at 1.2 µM,-4%
same,growth inhibition,[4]; at 3.7 µM,-9%
same,growth inhibition,[4]; at 11.0 µM,-2%
same,growth inhibition,[4]; at 33.0 µM,-5%
same,growth inhibition,[4]; at 100.0 µM,-5%
same,growth inhibition,[5]; at 1.2 µM,-16%
same,growth inhibition,[5]; at 3.7 µM,-19%
same,growth inhibition,[5]; [17],2%
same,growth inhibition,[5]; at 11.0 µM,-16%
same,growth inhibition,[5]; at 33.0 µM,-22%
same,growth inhibition,[5]; [18],3%
same,growth inhibition,[5]; at 50.0 µM,15.3%
same,growth inhibition,[5]; at 100.0 µM,8%
same,growth inhibition,[6]; at 1.2 µM,-2%
same,growth inhibition,[6]; at 3.7 µM,-4%
same,growth inhibition,[6]; [17],2%
same,growth inhibition,[6]; at 11.0 µM,-4%
same,growth inhibition,[6]; at 33.0 µM,-5%
same,growth inhibition,[6]; [18],8%
same,growth inhibition,[6]; at 50.0 µM,-0.6%
same,growth inhibition,[6]; at 100.0 µM,-1%
same,growth inhibition,[7]; at 1.2 µM,1%
same,growth inhibition,[7]; at 3.7 µM,6%
same,growth inhibition,[7]; at 11.0 µM,17%
same,growth inhibition,[7]; at 33.0 µM,26%
same,growth inhibition,[7]; at 100.0 µM,28%
same,growth inhibition,[8]; [17],7%
same,growth inhibition,[8]; [18],20%
same,growth inhibition,[8]; at 50.0 µM,60%
same,growth inhibition,[9]; at 1.2 µM,-7%
same,growth inhibition,[9]; at 3.7 µM,-9%
same,growth inhibition,[9]; at 11.0 µM,-10%
same,growth inhibition,[9]; at 33.0 µM,-9%
same,growth inhibition,[9]; at 100.0 µM,-7%
same,growth inhibition,[10]; [17],-2%
same,growth inhibition,[10]; [18],-8%
same,growth inhibition,[10]; at 50.0 µM,10.8%
same,growth inhibition,[11]; at 1.2 µM,14%
same,growth inhibition,[11]; at 3.7 µM,26%
same,growth inhibition,[11]; [17],70% (active)
same,growth inhibition,[11]; at 11.0 µM,37%
same,growth inhibition,[11]; at 33.0 µM,46%
same,growth inhibition,[11]; [18],83% (active)
same,growth inhibition,[11]; at 50.0 µM,75.8% (active)
same,growth inhibition,[11]; at 100.0 µM,39%
same,growth inhibition,[12]; at 1.2 µM,-1%
same,growth inhibition,[12]; at 3.7 µM,2%
same,growth inhibition,[12]; at 11.0 µM,7%
same,growth inhibition,[12]; at 33.0 µM,24%
same,growth inhibition,[12]; at 100.0 µM,12%
same,growth inhibition,[13]; at 1.2 µM,-16%
same,growth inhibition,[13]; at 3.7 µM,-8%
same,growth inhibition,[13]; at 11.0 µM,-8%
same,growth inhibition,[13]; at 33.0 µM,-8%
same,growth inhibition,[13]; at 100.0 µM,-6%
same,growth inhibition,[14]; at 1.2 µM,-16%
same,growth inhibition,[14]; at 3.7 µM,-11%
same,growth inhibition,[14]; at 11.0 µM,3%
same,growth inhibition,[14]; at 33.0 µM,9%
same,growth inhibition,[14]; at 100.0 µM,15%
same,growth inhibition,[15]; [17],7%
same,growth inhibition,[15]; [18],17%
same,growth inhibition,[15]; at 50.0 µM,27.6%
same,growth inhibition,[16]; at 1.2 µM,-10%
same,growth inhibition,[16]; at 3.7 µM,-6%
same,growth inhibition,[16]; at 11.0 µM,-4%
same,growth inhibition,[16]; at 33.0 µM,-8%
same,growth inhibition,[16]; at 100.0 µM,-11%
